Laboratory results as given in PubChem BioAssay (NCATS).
Results filed as inconclusive are left out. Entries that show only a call come without a potency. Active and inactive are the calls of the source. The call rests on the fitted dose curve; in most records, active means well fitted inhibition curve with a large enough effect; inconclusive means small, poorly fitted or top-dose-only effect; inactive means no such curve, though single readings can be large or run the other way.

Experiment: qHTS Screen of the MIPE 4.0 Collection Against Ewings Sarcoma (RDES) (AID 1259252); further: nearly all actives have a fitted effect of over 35% in size
Settings: RD-ES Ewing sarcoma viability, CellTiter-Glo, 48 h; series mostly up to 45.8 µM
Source text: There is a large unmet medical need for treatments for Ewing sarcoma, a pediatric sarcoma. We sought to identify compounds that inhibited Ewing sarcoma cells in vitro with the goal to then test promising drugs in two drug combinations in vitro to look for synergistic drug combinations. Promising combinations would then proceed to additional validation, including in vivo testing.
Using the NCATS developed oncology compound library called the Mechanism of Interrogation Plate (MIPE), four Ewing sarcoma cell lines were evaluated (TC32, TC71, RDES, EW8). Compounds, in a 12-point titration series, were incubated with cells for 48 hours and the read out was cell viability (CellTiter-Glo from Promega). These initial experiments were used to select appropriate concentrations of each single agent for subsequent two-drug matrix combinations such that the concentrations in the matrices would span both activity and non-activity.
Cells, in the log phase of growth, were seeded in 5 uL of RPMI plus 5% FBS, […] L-glutamine, 100 U/ml penicillin and 100 ug/ml streptomycin into 1536-well solid-bottom white tissue culture treated Greiner Bio One Plates (789173-F) using a MultiDrop Combi (Thermofisher Scientific) dispenser and a small sterile cassette. One column was media alone to be used as a :"no cells" control. The plates were then covered with sterilized stainless steel gasketed lids from Kalypsys. After allowing cells to attach for 4 hours, 23 nL of test compound or control (negative control DMSO and positive control 9.2 uM Bortezomib-final) were added from a 1536-well polypropylene compound source plate to each well using a 1536 head pin tool from Kalypsys. Cells were then incubated for 48 hours at 37C, 95% relative humidity and 5% CO2. After 48 hours, plates were removed from the incubator and 3 uL of CellTiter-Glo (Promega) was added using an Aurora Flying Reagent Dispenser Bioraptor. Plates were incubated at room temperature for 10 minutes prior to reading the luminescence on the Viewlux (PerkinElmer). The relative luciferase units are used to calculate the percent activity using the activity of DMSO in the cells and no cells columns for normalization of no inhibition and full inhibition respectively.
Potency means the concentration at half of the fitted maximal effect.

| SMILES | Potency |
| --- | --- |
| N#CNC(=NCCCCCCOc1ccc(Cl)cc1)Nc1ccncc1 | inactive |
| CC(=O)OCC(=O)[C@@]12N=C(C)O[C@H]1C[C@H]1[C@@H]3CCC4=CC(=O)C=C[C@]4(C)[C@@H]3[C@@H](O)C[C@@]12C | inactive |
| O=C(Nc1nnc(-c2ccco2)o1)c1cc(-c2ccccc2)nc2ccccc12 | 16.6 µM (active) |
| CC1=C(C(=O)Nc2cc3cn[nH]c3cc2F)C(c2ccc(Cl)cc2F)N=C(c2ccnc(Cl)c2)N1 (stereo not given) | 18.7 µM (active) |
| NC(=O)c1ncn([C@@H]2O[C@H](CO)[C@@H](O)[C@@H]2O)c1O | inactive |
| C[C@H](CCC(=O)O)[C@H]1CCC2C3C[C@H](O)[C@@H]4C[C@H](O)CC[C@]4(C)C3CC[C@@]21C (stereo not given in full) | inactive |
| CC(C)N(CC[C@H](c1ccccc1)c1cc(CO)ccc1O)C(C)C | inactive |
| CC(=O)O[C@H]1C[C@@H]2CC[C@H]3[C@H]4C[C@H]([N+]5(C)CCCCC5)[C@@H](OC(C)=O)[C@@]4(C)CC[C@@H]3[C@@]2(C)C[C@H]1N1CCCCC1 | 7.43 µM (active) |
| CN(C)CC(=O)N1CCC(c2ccc(NC(=O)c3ncc(C#N)[nH]3)c(C3=CCCCC3)c2)CC1 | 13.2 µM (active) |
| CC1(C)CC(O)CC(C)(C)N1[O] | inactive |
| CC(Oc1ccc(O)cc1)(P(=O)(O)O)P(=O)(O)O | inactive |
| O=C(NNC(=O)c1ccc(CNS(=O)(=O)c2ccc(F)c(Cl)c2)cc1)c1ccccc1 | inactive |
| CC(=O)N[C@@H]1[C@H](O[C@@H]2c3ccc(c(Cl)c3)Oc3cc4cc(c3O[C@H]3O[C@H](CO)[C@@H](O)[C@H](O)[C@H]3NC(=O)CCCCCCCC(C)C)Oc3ccc(cc3Cl)C[C@H]3NC(=O)[C@H](N)c5ccc(O)c(c5)Oc5cc(O)cc(c5)[C@H](NC3=O)C(=O)N[C@H]4C(=O)N[C@H]3C(=O)N[C@@H]2C(=O)N[C@@H](C(=O)O)c2cc(O)cc(O[C@H]4O[C@H](CO)[C@@H](O)[C@H](O)[C@H]4O)c2-c2cc3ccc2O)O[C@H](CO)[C@@H](O)[C@@H]1O | inactive |
| NC(=O)Nc1cc(-c2ccc(CN3CCOCC3)cc2)sc1C(N)=O | 4.69 µM (active) |
| C[C@H](NC(=O)[C@@H](O)c1cc(F)cc(F)c1)C(=O)N[C@@H]1C(=O)N(C)c2ccccc2-c2ccccc21 | inactive |
| CO[C@@H]1[C@@H](O)[C@H](O)[C@@H](n2c3c(Cl)cccc3c3c4c(c5c6cccc(Cl)c6[nH]c5c32)C(=O)NC4=O)O[C@@H]1CO | 0.105 µM (active) |
| COc1cc([C@@H]2c3cc4c(cc3[C@@H](O[C@@H]3O[C@@H]5CO[C@@H](c6cccs6)O[C@@H]5[C@H](O)[C@@H]3O)[C@H]3COC(=O)[C@H]23)OCO4)cc(OC)c1O | 0.264 µM (active) |
| COc1ccnc2[nH]cc(C(=O)C(=O)N3CCN(C(=O)c4ccccc4)C[C@@H]3C)c12 | inactive |
| O=C(Nc1cccc(Nc2ncc(Br)c(NCCc3cnc[nH]3)n2)c1)N1CCCC1 | 7.43 µM (active) |
| O=S(=O)(O)CCSSCCS(=O)(=O)O | inactive |

| SMILES | Potency |
| --- | --- |
| C=C[C@@H]1CN2CCC1C[C@H]2[C@H](O)c1ccnc2ccc(OC)cc12 (stereo not given in full) | inactive |
| CC[C@]12C=CCN3CC[C@@]4(c5cc([C@@]6(C(=O)OC)C[C@H]7C[C@@H](C(C)(F)F)CN(Cc8c6[nH]c6ccccc86)C7)c(OC)cc5N(C)[C@H]4[C@@](O)(C(=O)OC)[C@H]1OC(C)=O)[C@@H]32 | 0.0105 µM (active) |
| CC(=O)NC(CS)C(=O)O (stereo not given) | inactive |
| CC(C)C[C@H](NC(=O)CNC(=O)c1cc(Cl)ccc1Cl)B1OC(=O)CC(CC(=O)O)(C(=O)O)O1 (stereo not given in full) | 0.235 µM (active) |
| CCc1nc(-c2cccc(C)c2)c(-c2ccnc(NC(=O)c3ccccc3)c2)s1 | 14.8 µM (active) |
| C[C@H]1C[C@H]2[C@@H]3CCC4=CC(=O)C=C[C@]4(C)[C@@H]3C(=O)C[C@]2(C)[C@@]1(O)C(=O)CO | inactive |
| COc1cc2ncnc(Nc3cccc(Br)c3)c2cc1OC | 0.132 µM (active) |
| C[C@@H]1CC[C@@]2(OC1)OC1CC3C4CC=C5CC(O)CCC5(C)C4CCC3(C)C1[C@@H]2C (stereo not given in full) | inactive |
| COC(=O)[C@@H]1[C@H]2C[C@@H]3c4[nH]c5ccccc5c4CCN3C[C@@H]2CC[C@@H]1O | inactive |
| CCC(C=C[C@@H]1OC(=O)C=C[C@H]1C)=C[C@H](C)CC=CC(C)=C[C@@H](C)C(=O)[C@@H](C)[C@H](O)[C@@H](C)CC(C)=CC(=O)O | 0.022 µM (active) |
| C=CCNc1c(O)cc2c(O)c1C[C@@H](C)C[C@H](OC)[C@@H](O)[C@@H](C)C=C(C)[C@H](OC(N)=O)[C@@H](OC)C=CC=C(C)C(=O)N2 | 2.64 µM (active) |
| N#Cc1c(NC(=O)c2cccc3ccccc23)sc2c1CCCC2 | 0.296 µM (active) |
| CCOC(=O)C=C[C@H](C[C@@H]1CCNC1=O)NC(=O)[C@@H](CC(=O)[C@@H](NC(=O)c1cc(C)on1)C(C)C)Cc1ccc(F)cc1 | inactive |
| C[C@H](O)[C@@H]1C(=O)N2C(C(=O)O)=C(S[C@@H]3CN[C@H](CNS(N)(=O)=O)C3)[C@@H](C)[C@@H]12 | inactive |
| C[C@H](NC(=O)Cc1cc(F)cc(F)c1)C(=O)N[C@H](C(=O)OC(C)(C)C)c1ccccc1 | inactive |
| Cc1cc(C(=O)NOCCO)c(Nc2ccc(I)cc2F)n(C)c1=O | inactive |
| C=CCNC1=C2C[C@@H](C)C[C@H](OC)[C@@H](O)[C@@H](C)C=C(C)[C@H](OC(N)=O)[C@@H](OC)C=CC=C(C)C(=O)NC(=CC1=O)C2=O | 6.62 µM (active) |
| CC(C)c1cnn2c(NCc3ccccc3)cc(NCCCCCCN)nc12 | 3.72 µM (active) |
| CCCCCCCCCCCCCCCC(=O)OC[C@@H](NC(=O)C(Cl)Cl)[C@H](O)c1ccc([N+](=O)[O-])cc1 | inactive |
| C=CC1=C(C(=O)O)N2C(=O)[C@@H](NC(=O)C(=NO)c3csc(N)n3)[C@H]2SC1 | inactive |
